In PubChem BioAssay (NCI):
Compounds without any hit were thinned out: in the full panel of roughly 79,000, 15% have a hit. Values without a mark were called inactive. Calls of active or inactive are those of the source. Cut-off read from the data, not from the text of the source: active = growth inhibition above about 70%; inactive = the rest.

Assays:
[1] = NCI Yeast Anticancer Drug Screen. Data for the rad50 strain (AID 155);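 note: 0% = growth of vehicle-only cultures of the same strain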; conditions: S. cerevisiae rad50 strain growth inhibition; at 50.0 µM; active compounds read high
Outline: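 Inhibition values express reduced yeast growth in compound-treated cultures relative to vehicle-treated controls.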

[2] = NCI Yeast Anticancer Drug Screen. Data for the mec2-1 strain (AID 157); conditions: S. cerevisiae mec2-1 strain, at 50.0 µM, active compounds read high
Outline: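 Strain: mec2-1 (DNA repair/cell cycle alteration). Compound exposure, then growth measured; inhibition expressed relative to vehicle.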

[3] = NCI Yeast Anticancer Drug Screen. Data for the sgs1 mgt1 strain (AID 161);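 note: 0% = growth of cultures given vehicle only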; conditions: S. cerevisiae sgs1 mgt1 strain, at 50.0 µM, active compounds read high
Outline: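 Mutant yeast exposed to compound; growth scored against vehicle-only wells.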

[4] = NCI Yeast Anticancer Drug Screen. Data for the cln2 rad14 strain (AID 165);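 note: 0% = growth equal to vehicle treated cultures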; conditions: S. cerevisiae cln2 rad14 strain, at 50.0 µM, active compounds read high
Outline: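 Compounds are applied to the cln2 rad14 yeast strain, and growth is then compared with that of vehicle-treated cultures to give inhibition.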

[5] = NCI Yeast Anticancer Drug Screen. Data for the bub3 strain (AID 167); conditions: S. cerevisiae bub3 mutant strain, at 50.0 µM, active compounds read high
Outline: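 Steps: expose the mutant yeast strain to compound; grow alongside vehicle-treated cultures; measure growth; express inhibition against the vehicle cultures.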

[6] = NCI Yeast Anticancer Drug Screen. Data for the mlh1 rad18 strain (AID 175); conditions: S. cerevisiae mlh1 rad18 strain growth inhibition; at 50.0 µM; active compounds read high
Outline: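 Read-out is yeast growth inhibition, calculated against vehicle-only controls. The compound was applied to a strain engineered with DNA damage repair alterations.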

SMILES	growth inhibition [1]	growth inhibition [2]	growth inhibition [3]	growth inhibition [4]	growth inhibition [5]	growth inhibition [6]
CC1(C)C2CCC(=O)C1CC2 (centres undefined)	6.75%	14.2%	-22.6%	12.7%	-37.4%	-43.5%
CC(=O)CC(=O)Nc1ccccc1Cl	19.4%	-4.6%	24.2%	-5.75%	-4.9%	16.4%
CN(c1ccccc1)c1cc2nc3ccccc3nc2cc1O	15.3%	17.4%	4.3%	14.3%	2%	-1.6%
CC1=N/C(=C\c2ccc(N)cc2)C(=O)N1Nc1nnc(NN2C(=O)/C(=C/c3ccc(N)cc3)N=C2C)c2ccccc12	-11.7%	-13.3%	1.2%	7.35%	-30.4%	-2.35%
CCCCCC1OC1CC1OC1CCCCCCCC(=O)O (centres undefined)	-5.5%	-21.1%	-3.85%	-14.8%	-12.8%	-13.4%
CC1(c2ccccc2)CC(c2cccc([N+](=O)[O-])c2)=NO1 (centres undefined)	27.4%	15.9%	36.9%	34.9%	28.6%	23.4%
CCN(CC)c1ccc2c(c1)Oc1cc(N(CC)CC)ccc1C2c1ccccc1C(=O)O	-10.2%	-32.6%	-1.5%	13.8%	3.6%	-3.45%
CCN(CC)CCN1Cc2ccccc2C1	-4.8%	3.85%	-1.7%	-14.1%	7.4%	2.45%
CCOC(=O)c1sc(SC)nc1NC(=O)c1ccc([N+](=O)[O-])cc1	-13.4%	-8.55%	-53%	-1.3%	-20.5%	-3.85%
CCOC(=O)/N=[N+](\[O-])c1ccccc1	64.5%	46.9%	57.6%	11.9%	41.5%	86.8% (active)
COc1cc(Cc2c(OC)c(OC)cc(C)c2C(=O)O)cc(OC)c1	18.6%	-12.8%	-1.75%	6.95%	-13.9%	-14.4%
c1ccc2c(c1)C1CC3N=NC1C23 (centres undefined)	3.3%	-1.35%	-10.5%	-20.1%	3.8%	-3.95%
CN1C(=O)CC(c2ccc(Cl)cc2)C1=O (centres undefined)	21.4%	21.4%	-0.65%	2.5%	-3.75%	2.65%
CC(=O)Nc1c(F)c(F)c(F)c(F)c1F	20.1%	2.2%	-11.7%	-35%	14.3%	-13.1%
N#Cc1ccc[n+]([O-])c1	-8.8%	-6.1%	0.05%	-0.7%	7.65%	-4.6%
O=C1NC(=O)C(=O)N1	25.8%	13.4%	8.65%	16.4%	27.8%	-1.8%
CC1C=CC(C(N)C(=O)O)O1 (centres undefined)	-9.9%	-17.6%	-13.1%	-0.7%	-5.35%	-9.85%
O=C(O)Cc1ccc(Oc2ccc(CC(=O)O)cc2)cc1	-4.15%	-9.5%	1.85%	-48.8%	-8.75%	0.55%
O=C(O)c1ccc(N=C=S)cc1O	-1.95%	-8.75%	-2.1%	-12.8%	3.8%	-1.8%
CCCCCCCCCCCCCCCC(=O)OC/C=C/COC(=O)c1ccccc1	22.9%	-9.7%	-6.25%	-2.95%	2.65%	-13%

SMILES	growth inhibition [1]	growth inhibition [2]	growth inhibition [3]	growth inhibition [4]	growth inhibition [5]	growth inhibition [6]
O=C1c2ccccc2-c2nc(-c3cccs3)cc3c2c1nc1ccccc13	41.2%	21.4%	29.1%	21.9%	25%	36.2%
O=C(/C=C/c1ccccn1)c1ccc(Cl)cc1	22.1%	10.7%	24.1%	16.9%	22.4%	13.1%
O=[N+]([O-])c1ccc(/C(CBr)=N/N2CCCCC2)cc1	-19.6%	-24.9%	-4.6%	3.55%	-9.65%	-13.6%
O/N=C1\c2ccccc2-c2cccc(I)c21	23.4%	-5.25%	7.8%	1.5%	1.1%	5.5%
COc1ccc(OC)c(NC(=O)Nc2cc(Cl)ccc2C)c1	4.25%	0.65%	-2.3%	-6.1%	19.2%	4.8%
NC1(C(=O)O)CC(O)(c2ccccc2)C(O)(c2ccccc2)C1 (centres undefined)	-22.5%	-6.1%	-10%	6.2%	3.75%	-9.5%
CCOC(=O)c1ccc(NC(=O)Nc2ccccc2C(=O)OC)cc1	9.95%	0.35%	2.7%	9.55%	25.4%	7.4%
CCOc1ccc(NC(=O)CC2SC(N)=NC2=O)cc1 (centres undefined)	-15.2%	-35.5%	-1.9%	8.5%	-2.8%	-0.6%
CC1(C)N=C(N)N=C(N)N1c1cccc(OCc2cccc([N+](=O)[O-])c2)c1	0.55%	7.2%	-31.3%	24.6%	-30.3%	-14.8%
COc1ccc(/C(C)=N/NC(=O)c2ccncc2)c(OC)c1	-7.85%	-20.6%	-29.2%	-29.4%	-42.6%	-33.1%
COC1OC2COC(C)(C)OC2C1OS(=O)(=O)c1ccc(C)cc1 (centres undefined)	-1.75%	12.6%	6.4%	-17.1%	-0.5%	29.6%
NC1=NC(c2ccccc2O)CC(=O)N1 (centres undefined)	-6.4%	-8.25%	-12.9%	-32.6%	-3.9%	-6.35%
CC(=O)OC1[C@H](OC(C)=O)C2=C(C)[C@@H](OC(C)=O)C[C@@]2(C(C)(C)O)[C@@H](OC(C)=O)[C@H]2[C@@]1(C)[C@@H](OC(C)=O)CC(OC(C)=O)[C@]21CO1 (some centres undefined)	3.4%	29.9%	-20.3%	7.05%	-32.8%	-59%
O=C1OC(=O)C2CCCCC12 (centres undefined)	29.9%	-11.9%	-11.4%	-48.3%	8.95%	18.9%
O=C1c2cccc3c([N+](=O)[O-])ccc(c23)C(=O)N1CCc1ccccn1	24.9%	19.2%	45.5%	1.95%	17.9%	26.6%
Cc1ccc2nc(N(C)C)cc(N(C)C)c2c1	-7.1%	6%	0.2%	-100%	-4.1%	7.9%
CC(=O)N/N=C/c1ccc(C)cc1	6.6%	-1.3%	-11.1%	-0.9%	-11.8%	1.75%
COC(=O)NC(Nc1ccc(C)cc1)(C(F)(F)F)C(F)(F)F	11.9%	-8.9%	-39.6%	5.9%	-2.65%	-4.7%
C[Si](C)(C)N1N=NC2C(=O)N(c3ccccc3)C(=O)C21 (centres undefined)	-10.4%	-0.5%	-13.4%	0.1%	0.4%	-7.4%
